According to PubChem BioAssay AID2551 (National Center for Advancing Translational Sciences (NCATS), 2010):
Hit rate of the full screen: of about 310,000 compounds, about 17,000 (5.5%) were called active. Roughly 11% stayed inconclusive and do not appear here. Shown is part of a subset that was picked to be rich in actives. Unmarked numbers belong to inactive results. Calls come from the whole dose curve; as a rule, active = well fitted inhibition curve with a large enough effect; inconclusive = small, poorly fitted or top-dose-only effect, or effect the other way; inactive = no such curve, though single readings can be large or run the other way.

Molecular target: Nuclear receptor ROR-gamma (Mus musculus) (UniProt P51450)
Assay: qHTS for inhibitors of ROR gamma transcriptional activity; note: nearly all actives have a fitted effect of over 60% in size
Conditions: Drosophila S2 Gal4-RORgamma UAS-luciferase reporter, 20 h; series mostly up to 53.6 µM; activity change, negative = inhibition: at the top concentration
How it was run: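 Luminescence from a UAS-regulated Photinus luciferase reporter in stably transfected Drosophila Schneider cells is measured; decreased signal marks ROR gamma inhibition. Fusion expression is induced by 700 uM copper sulfate for 20 hr.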
% is set by controls: 0 for no effect and ±100 for the full control effect; potency is the fitted concentration of half-maximal effect.

Chain of Nuclear receptor ROR-gamma (Mus musculus) (P51450 whole entry, looked up): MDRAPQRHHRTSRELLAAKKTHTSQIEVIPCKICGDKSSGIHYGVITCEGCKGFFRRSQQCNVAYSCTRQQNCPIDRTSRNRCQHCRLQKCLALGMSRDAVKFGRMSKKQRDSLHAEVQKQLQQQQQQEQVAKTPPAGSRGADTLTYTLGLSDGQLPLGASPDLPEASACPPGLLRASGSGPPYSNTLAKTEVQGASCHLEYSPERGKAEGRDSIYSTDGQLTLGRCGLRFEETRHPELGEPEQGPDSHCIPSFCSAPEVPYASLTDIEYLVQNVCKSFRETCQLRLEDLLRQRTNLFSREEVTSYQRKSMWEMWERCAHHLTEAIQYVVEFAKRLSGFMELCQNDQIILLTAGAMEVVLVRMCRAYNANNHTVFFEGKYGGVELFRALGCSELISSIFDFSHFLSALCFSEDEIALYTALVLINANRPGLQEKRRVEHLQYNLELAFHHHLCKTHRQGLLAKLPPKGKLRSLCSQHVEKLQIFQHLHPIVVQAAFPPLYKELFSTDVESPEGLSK

SMILES | activity change, negative = inhibition | Potency
COc1ccc(CSc2nnnn2-c2ccc(C(=O)O)cc2)cc1 | 14.9% | 
CC(=O)Nc1ccc(NC(=O)COc2ccc(-c3ccccc3)cc2)cc1 | -2.09% | 
O=C(N/N=C/c1ccc2c(c1)OCO2)C(=O)N1CCCC1 | -1.04% | 
COCCCn1c(SCC(=O)NC2CCCC2)nnc1-c1ccccc1 | -12.2% | 
COc1ccc(C2(C)NC(=O)N(CC(=O)c3ccc4c(c3)OCO4)C2=O)cc1 (centres undefined) | -4.65% | 
CCC(=O)Nc1ccc(S(=O)(=O)Nc2c(NC)c3ccccc3oc2=O)cc1 | -2.82% | 
O=C(NC1CCCCCCC1)c1cccs1 | -0.483% | 
COCCNC(=S)N(CCc1c(C)[nH]c2ccc(C)cc12)Cc1cccnc1 | 5.98% | 
O=C(Nc1sc2c(c1C(=O)O)CCC2)c1ccccc1F |  | inactive
COc1ccc(NC(=O)N2CCC(Cc3ccccc3)CC2)cc1 | 23.2% | 
O=C(/C=C/Sc1ncn[nH]1)c1ccc(Cl)cc1 |  | 4.47 µM (active)
CCc1nc2ccccc2n(CCOCCOCCn2c(=O)c(CC)nc3ccccc32)c1=O | -24.8% | 
CSc1ncccc1C(=O)Nc1ccc(C)cn1 | 7.85% | 
O=C1CCCc2c1nc(-c1cccc(Cl)c1)n2O | 15.1% | 
Cc1ccc(-n2nc3c(=O)n(C(C)C(=O)NCc4ccc5c(c4)OCO5)nc(C)c3c2C)cc1 (centres undefined) | 26.2% | 
Cc1ccc(NC(=O)C(=O)NCc2ccco2)c(C)c1 | 18.4% | 
Cc1ccc(Oc2nc(-c3ccccn3)nc3ccccc23)cc1 |  | 0.251 µM (active)
O=C(Nc1ccccc1C(=O)O)c1ccc(N2C(=O)C3CC=CCC3C2=O)cc1 (centres undefined) | -11.1% | 
O=C(NCc1cccc(Cl)c1)C1CCC(=O)N(C2CC2)C1 (centres undefined) | 1.36% | 
Cc1ccc(NC(=S)NCc2ccccc2Cl)c(C)c1 |  | 6.31 µM (active)
CC1C(=O)N(Cc2ccccc2)c2ccccc2N1C(=O)c1ccccc1 (centres undefined) | 8.29% | 
O=C(Cc1ccccc1Cl)N1CCOCC1 | 4.98% | 

SMILES | activity change, negative = inhibition | Potency
COc1ccc(-c2noc(-c3cccc(OC)c3OC)n2)cc1OC | 16.6% | 
O=C1N=C(N2CCc3ccccc3C2)S/C1=C\c1ccc(O)cc1 |  | 1.12 µM (active)
O=C(c1ccc2nc(N3CCOCC3)sc2c1)N1CCN(c2ccc(Cl)cc2)CC1 | 28.8% | 
O=C(COC(=O)c1ccccn1)Nc1cccc2ccccc12 | -8.28% | 
O=C(Nc1ccc(NC(=O)c2ccccc2F)cc1)c1ccccc1F | 0.482% | 
Cc1ccccc1C(=O)NC(=S)Nc1ccc(N2CCN(C(=O)c3ccccc3)CC2)cc1 |  | 22.4 µM (active)
CCOC(=O)N1CCN(Cc2nc(N)nc(Nc3ccc(C)cc3)n2)CC1 | -14.9% | 
C#CC(C)(C)NC(=O)c1cnc(-c2ccccc2)nc1-c1ccccc1 | -14.4% | 
O=C(COC(=O)Cc1ccc(F)cc1)Nc1cc(S(=O)(=O)N2CCOCC2)ccc1N1CCCC1 | 33.6% | 
Cc1cc(C)n(-c2cc(Oc3ccccc3)ncn2)n1 | 1.14% | 
CCC(C)c1ccc(NC(=S)NCc2ccccn2)cc1 (centres undefined) |  | 2.51 µM (active)
c1ccc2sc(NN=C3CCCC3)nc2c1 |  | 7.94 µM (active)
O=C(CCCN1C(=O)/C(=C\c2ccccc2)SC1=S)Nc1ccccc1O | -38.6% | 
O=C(Nc1cccc([N+](=O)[O-])c1)N1CCc2ccccc2C1 | 42.6% | 
COc1ccc(NS(=O)(=O)c2ccc(F)cc2F)cn1 | 0.367% | 
Cc1ccc(S(=O)(=O)N(CCCN(C)C)Cc2ccc3c(c2)OCO3)cc1 | 0.598% | 
C/C(CC(=O)Nc1ccc(C)cc1C)=N\NC(=O)C(C)C | -36.6% | 
Cc1ccc(C(=O)OCC(=O)NC(=O)Cc2ccccc2)c(O)c1 | -14.9% | 
C/C(=N\NC(=S)NC(C)C)c1ccc(C(C)(C)C)cc1 |  | 1 µM (active)
COc1ccc(CNC(=O)c2c[nH]c3c(OC)cc(OC)cc3c2=O)cc1 | 8.69% | 
C=CCC(Nc1ccccc1)c1cccc(OC)c1OC (centres undefined) | 10.5% | 
COC(=O)c1ccc(CSc2ccccc2C)o1 | 23.7% | 

SMILES | activity change, negative = inhibition | Potency
Cc1cccc(C(=O)NC(=S)N2CCN(c3ccc([N+](=O)[O-])cc3)CC2)c1 |  | 0.447 µM (active)
COc1ccc(-c2cn(-c3ccc(C)cc3)c(=O)n2CC(=O)Nc2ccc(OC)c(OC)c2)cc1 | 51% | 
CCOC(=O)c1c(-c2ccc(C)cc2)csc1/N=C(\C)C1=C(O)c2ccccc2C1=O | 1.71% | 
CCOc1cc(/C=C(/C#N)c2ccc(Cl)cc2)cc(Cl)c1OCC(=O)O |  | 0.891 µM (active)
CC1CC(C)CN(CCCNC(=O)c2csc3c2CCCCC3)C1 (centres undefined) | -3.43% | 
CCCCCNC(=O)Cc1ccc(OC)cc1 | 10.8% | 
Cc1ccc(-c2csc(NC(=O)c3cnccn3)n2)cc1C |  | 2.24 µM (active)
S=C(NCCCc1ccccc1)Nc1ccc(Br)cc1 |  | 8.91 µM (active)
CC(=O)Oc1ccc(-c2cccc(C(=O)N3CCCCC3)c2)cc1 | 25.1% | 
O=C(c1c(F)cccc1Cl)N1CCN(c2ccccn2)CC1 | -15.7% | 
COC(=O)CSc1nc2ccccc2c(=O)n1Cc1ccccc1 | -3.52% | 
Nc1nc(SCC(=O)Nc2ccc(Cl)cc2C(F)(F)F)n[nH]1 | 0.96% | 
CC(=O)N1c2ccc(S(=O)(=O)NCCC(=O)N(C)C3CCCCC3)cc2CC1C (centres undefined) | 7.64% | 
CCC1C(=O)NCCN1C(=O)c1ccc2nc(Cc3ccc(OC)cc3)oc2c1 (centres undefined) | 19.5% | 
CC(=O)C1=C(O)C(=O)N(c2ccc(Br)cc2)C1c1ccc([N+](=O)[O-])cc1 (centres undefined) | -3.44% | 
Cc1cc(NC(=O)CCN2CCN(Cc3ccccc3)CC2)ccc1Br | 18.5% | 
CN(C)CCn1c(=S)[nH]c2ccc(Cl)cc2c1=O |  | 10 µM (active)
O=C(O)c1ccc2c(=O)n3c(nc2c1)/C(=C/c1ccc(OC(F)F)cc1OC(F)F)CC3 | 2.65% | 
Clc1cccc(N=C2NN=C(c3ccc4c(c3)OCCO4)CS2)c1 | -31.8% | 
O=C(Cc1c[nH]c2ccccc12)N/N=C/c1cccc(F)c1 |  | inactive
O=c1cc(-c2ccccc2)nc(N2CCCCC2)[nH]1 | -5.11% | 
CCOC(=O)c1c(-c2cccc(C)c2)csc1NC(=O)c1c(-c2ccccc2)noc1C | -5.37% | 

SMILES | activity change, negative = inhibition | Potency
CCOC(=O)N1CCN(C(=O)C(=O)Nc2sc3c(c2C#N)CC(C)(C)OC3)CC1 | 9.29% | 
NC(=O)Cn1cc(/C=N\NS(=O)(=O)c2ccccc2)c2ccccc21 | 22.4% | 
CC(C)c1cc(C(=O)N/N=C/c2ccoc2)c(O)c(C(C)C)c1 |  | 5.62 µM (active)
COc1ccc(-c2cc(C(=O)N3CCN(c4ccc(F)cc4)CC3)no2)cc1 | 4.47% | 
O=C(CCN1C(=O)[C@@H]2Cc3ccccc3CN2C1=O)NCc1ccccc1 | -16.9% | 
COCCN1C(=O)N[C@@H](CCc2ccccc2)[C@H](C(C)=O)[C@H]1C | 21.6% | 
Cc1ccc(S(=O)(=O)N2CCN(C(=O)N3CCOCC3)CC2)c(C)c1 | -10.3% | 
Cc1ccc(CNC(=O)Cn2cnc(S(=O)(=O)N3CCCCC3)c2)o1 | -12.9% | 
CCCc1[nH]nc2c1C(c1ccc(Br)s1)C(C#N)=C(N)O2 (centres undefined) |  | 12.6 µM (active)
COc1cc(NS(=O)(=O)c2ccc(NC(C)=O)cc2)cc(OC)c1 | 0% | 
Cc1ccc(NC(=S)NC(=O)c2ccc(-c3ccccc3)cc2)c(C)c1 |  | 4.47 µM (active)
O=C(O)C1CCCN1C1=NS(=O)(=O)c2ccccc21 (centres undefined) | -12.2% | 
CC(C)CC(=O)NC(=S)Nc1cc(C(=O)O)ccc1Cl | 7.72% | 
CC(C)CNC(=O)C(=O)NCc1ccccc1 | -0.503% | 
COc1ccc(NC(=O)c2cc([N+](=O)[O-])ccc2NC(=O)CNC2CCCCC2C)c(OC)c1 (centres undefined) | 5.91% | 
Cc1cc(C)c2nc(N3CCC(C(=O)NCCN4CCOCC4)CC3)sc2c1 | 7.01% | 
Cn1c(=O)c2sccc2n(Cc2ccc(Br)cc2)c1=O | 61.6% | 
CN1CCN(C(=O)C(=O)c2cn(CC(=O)N3CCCC3)c3ccccc23)CC1 | 0.0969% | 
CC(Sc1nncn1C)C(=O)Nc1cc(C(F)(F)F)ccc1N1CCOCC1 (centres undefined) | 11.5% | 
CC(=O)N1CCOc2ccc(S(=O)(=O)N3CCC(C(=O)Nc4ccccc4F)CC3)cc21 | 3.01% | 
COc1ccc(CNC(=O)C(c2ccc(O)cc2)N(Cc2ccco2)C(=O)c2snc(C(N)=O)c2N)cc1 (centres undefined) | 42.5% | 
NC(=O)C(=O)N/N=C/c1ccc([N+](=O)[O-])o1 | -19.4% [at 10 µM] | 

SMILES | activity change, negative = inhibition | Potency
Cc1cc(F)ccc1N1CCC(N2CCN(C)C(CCO)C2)CC1 (centres undefined) | -2.72% | 
CCCCCc1ccc(-c2cn(Cc3ccc4ccccc4c3)nn2)cc1 | -1.78% | 
CCOc1ccccc1NC(=S)N1CCN(c2cccc(C)c2C)CC1 |  | 6.31 µM (active)
O=c1[nH]c(CCl)nc2cc(-c3ccc(Cl)cc3)sc12 |  | 7.08 µM (active)
Cc1ccc(C(=O)NC2CCN(C(=O)Nc3ccccc3Cl)CC2)cc1 | -3.35% | 
Cc1ccc(NC(=O)OCCNC(=O)c2ccncc2)cc1 | 16.2% | 
COc1ccc(N2C(=O)CN=C2Nc2cccc(C)c2C)cc1OC | 5.1% | 
COc1ccc(S(=O)(=O)N2CCN(C)CC2)c(C)c1 | 16.1% [at 1.91 µM] | 
O=C(Cc1ccc2c(c1)CCCC2)Nc1ccccc1Cl | 8.31% | 
C=C(C)CNC(=S)/N=c1\scc(C)n1CC |  | 7.94 µM (active)
CCc1ccc(OCC2c3cc(OC)c(OC)cc3CCN2C(C)=O)cc1 (centres undefined) | -7.5% | 
O=C(CCc1n[nH]c(=O)[nH]c1=O)N/N=C/c1ccc(Br)o1 | -0.308% | 
COc1ccc2nc(Nc3nc(-c4cc5ccccc5oc4=O)cs3)sc2c1 |  | 7.08 µM (active)
OCCCN1c2ccccc2Nc2nnc(-c3ccccc3)cc21 |  | 10 µM (active)
Cc1cc(C)c(C#N)c(N2CCC(C(N)=O)CC2)n1 | -3.81% | 
CN(Cc1ccc2nsnc2c1)Cc1nc(Cc2cccc(F)c2)no1 | 5.49% | 
O=S(=O)(c1ccc(Cl)cc1)c1nc(-c2ccccc2F)oc1NCCN1CCOCC1 | 38.8% | 
CCOC(=O)c1ccc(NC(=O)c2nc[nH]c2C(=O)NCc2ccccc2)cc1 |  | 3.55 µM (active)
COc1cc(/C=C/C2=CC(C)(C)NC(=S)N2)cc(OC)c1OC |  | 3.55 µM (active)
Cc1cccc(NC(=O)C2CCCN(C(=O)Nc3ccc(F)cc3)C2)c1C (centres undefined) | 1.81% | 
Cc1cccc(CCNS(=O)(=O)c2ccc3c(c2)NC(=O)CO3)c1 | -11.1% | 
